PubChem BioAssay (EPA / NIEHS)
Records with an inconclusive call do not appear. Calls of active or inactive are those of the source. How the source made its calls: active means hit-call score of the fitted dose curve at least 0.9, where 1 is the maximum; inconclusive means response in the unintended direction; inactive means score below 0.9.

Assay: IUF_NPC2-5_cytotoxicity_72hr: Cytotoxicity Assessment at 72 hours in the Leibniz Research Institute for Environmental Medicine (IUF) Neural Progenitor Cell Migration and Differentiation Assay for Cytotoxicity (NPC2-5) (AID 2284306);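 further: LDH release into supernatant measured by resorufin fluorescence marking membrane damage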
Outline: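 Human fetal (GW 16-19) neural progenitor spheres, 0.3 mm, plated on poly-D-lysine/laminin in N2 differentiation medium and exposed from day 0 to 7 concentrations plus solvent control (DMSO ≤0.1%). LDH-dependent resazurin-to-resorufin fluorescence in supernatant at 72 h.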

Compound	outcome	AC50
Cc1cc(C(F)(C(F)(F)F)C(F)(F)F)ccc1NC(=O)c1cccc(I)c1C(=O)NC(C)(C)CS(C)(=O)=O	inactive	–
Cc1ccccc1OP(=O)(Oc1ccccc1C)Oc1ccccc1C	inactive	–
O=S1OC[C@@H]2[C@H](CO1)[C@]1(Cl)C(Cl)=C(Cl)[C@@]2(Cl)C1(Cl)Cl (some centres undefined)	inactive	–
CS(=O)(=O)c1ccc(C(=O)C2C(=O)CCCC2=O)c(Cl)c1COCC(F)(F)F	inactive	–
CC(C)[C@@H](Nc1ccc(C(F)(F)F)cc1Cl)C(=O)OC(C#N)c1cccc(Oc2ccccc2)c1 (some centres undefined)	inactive	–
CCOCn1c(-c2ccc(Cl)cc2)c(C#N)c(Br)c1C(F)(F)F	–	50 µM (active)
CNC(=O)CSP(=O)(OC)OC	inactive	–
OC(Cc1ccccc1Cl)(Cn1[nH]cnc1=S)C1(Cl)CC1 (centres undefined)	inactive	–
CC1(C)[C@H](C(=O)O[C@H](C#N)c2cccc(Oc3ccccc3)c2)[C@@H]1/C=C(\Cl)C(F)(F)F	inactive	–
